Experimental data as given in PubChem BioAssay.
“And” between values parts separate entries of the source, which are not always exact repeats. Equal values may be shown once. The source made the active and inactive calls.

Experiments:
[1] = tested on: XIP peptide (Xip251-270) binding; experiment: small-molecule binders of XIP peptide, primary screen, biochemical, small-molecule microarray, fluorescence 635/667 nm, 0.1 µg/mL protein (AID 1182); conditions: fluorescent protein binding, 635 nm, higher = more signal, called active from +8 up or from −8 down
[2] = tested on: XIP peptide (Xip251-270); experiment: small-molecule binders of XIP peptide, primary screen, biochemical, small-molecule microarray, fluorescence 635/667 nm, 0.5 µg/mL protein (AID 1183); conditions: small-molecule microarray binding, fluorescence 635 nm; higher = more signal
[3] = Plasmodium falciparum growth inhibition, primary screen, strain 3D7, DAPI fluorescence, 100 nL (AID 1184);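 note: parasites grown inside human red blood cells in medium with human serum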; conditions: P. falciparum 3D7 growth, 3 d, higher = more signal
[4] = molecular target: Homeobox protein Hox-A13 (Mus musculus) (UniProt Q62424); experiment: inhibitors of HoxA13-DNA binding, primary screen, biochemical, fluorescence polarization, labeled oligonucleotide (AID 1185); conditions: 15 min, higher = more signal, called active from +8 up or from −8 down
Homeobox protein Hox-A13 (Mus musculus), sequence (Q62424 whole entry, looked up): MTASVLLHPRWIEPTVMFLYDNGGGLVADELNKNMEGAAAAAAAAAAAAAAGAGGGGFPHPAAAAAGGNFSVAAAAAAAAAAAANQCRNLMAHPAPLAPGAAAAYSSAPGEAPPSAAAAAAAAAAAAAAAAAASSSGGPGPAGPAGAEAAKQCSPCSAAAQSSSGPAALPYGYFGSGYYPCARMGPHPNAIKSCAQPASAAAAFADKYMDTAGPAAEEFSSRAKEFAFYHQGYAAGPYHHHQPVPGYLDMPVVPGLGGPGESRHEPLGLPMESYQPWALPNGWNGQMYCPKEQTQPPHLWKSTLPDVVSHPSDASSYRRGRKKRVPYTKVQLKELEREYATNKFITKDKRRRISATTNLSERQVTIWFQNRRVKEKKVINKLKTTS

SMILES: C[C@@H](c1ccccc1)N1C(=O)[C@H]2[C@H]3[C@H](O)[C@H](O)CC(=O)[C@@H]3CC[C@H]2C1=O
- composite z-score [1]: -0.415 (inactive)
- composite z-score [2]: 0.403
- z-score [3]: 0.241
- z-score [4]: 0.063 (inactive)

SMILES: COC(=O)C1=C(C)N(Cc2ccccc2)C2=C(C(C)=O)[C@H](c3ccccc3)[C@@](O)(C(=O)OC)C(=O)N2[C@@H]1c1ccccc1
- composite z-score [1]: 0.284 (inactive) and -0.864 (inactive)
- composite z-score [2]: 0.727 and -1.64
- z-score [3]: 0.512 and -0.515
- z-score [4]: -4.62 (inactive) and 0.136 (inactive)

SMILES: C[C@@H](ON=C1[C@H]2CCn3c(=O)n(-c4ccccc4)c(=O)n3[C@H]2[C@H](O)[C@@H]2O[C@H]12)c1cn([C@H](CO)Cc2ccccc2)nn1
- composite z-score [1]: 0.764 (inactive)
- composite z-score [2]: 0.297
- z-score [3]: -0.516
- z-score [4]: -2.41 (inactive)

SMILES: CC(C)=NOC[C@@H](O)COCc1ccco1
- composite z-score [1]: -0.651 (inactive)
- composite z-score [2]: 0.258
- z-score [3]: 0.814
- z-score [4]: -1.15 (inactive)

SMILES: COC(=O)C1=C(C)N(Cc2ccccc2)C2=C3C(=O)N(c4ccccc4)C(=O)[C@@H]3[C@@](O)(C(=O)OC)C(=O)N2[C@@H]1c1ccccc1
- composite z-score [1]: 0.357 (inactive) and 0.908 (inactive)
- composite z-score [2]: 0.673 and 0.243
- z-score [3]: -0.441 and 0.347
- z-score [4]: -3.12 (inactive) and -0.385 (inactive)

SMILES: C=C(C)C(=O)OC[C@@H]1CN2[C@@H](CC[C@@H](C)[C@@H]2c2ccc(Br)cc2)C(=O)O1
- composite z-score [1]: 0.0138 (inactive)
- composite z-score [2]: 0.175
- z-score [3]: 0.693
- z-score [4]: -3.29 (inactive)

SMILES: CCOC(=O)CCN1C(=O)[C@H]2[C@H]3[C@H](O)[C@H](O)CC(=NNC(=O)OCC)[C@@H]3CC[C@H]2C1=O
- composite z-score [1]: 0.872 (inactive)
- composite z-score [2]: 0.466
- z-score [3]: 2.07
- z-score [4]: 0.0438 (inactive)

SMILES: CCN1C(=O)[C@H]2[C@H]3[C@H](O)[C@H](O)CC(=NNC(=O)OCc4ccc(OC)cc4)[C@H]3CC[C@H]2C1=O
- composite z-score [1]: 0.0568 (inactive)
- composite z-score [2]: 0.267
- z-score [3]: 0.38
- z-score [4]: 0.429 (inactive)

SMILES: Cc1ccc(S(=O)(=O)OC[C@@H]2CN3[C@@H](CC[C@@H](C)[C@@H]3c3ccc(Br)cc3)C(=O)O2)cc1
- composite z-score [1]: 0.589 (inactive) and -0.699 (inactive)
- composite z-score [2]: 0.432 and 0.299
- z-score [3]: -0.17 and -0.013
- z-score [4]: 0.16 (inactive) and 0.956 (inactive)

SMILES: COC(=O)C1=C(C)N(Cc2ccccc2)C2=C(C(C)=O)C[C@@](O)(C(=O)OC)C(=O)N2[C@@H]1c1ccccc1
- composite z-score [1]: 0.411 (inactive) and 1.64 (inactive)
- composite z-score [2]: -0.358 and 0.645
- z-score [3]: 0.467 and 0.637
- z-score [4]: -1.52 (inactive) and -2.36 (inactive)

SMILES: CO[C@@H]1C=CCC(=O)N2CCC[C@H]2C(=O)OC[C@H](C)C(=O)OC[C@H]1C
- composite z-score [1]: 0.28 (inactive)
- composite z-score [2]: 0.612
- z-score [3]: 0.471
- z-score [4]: -0.499 (inactive)

SMILES: CO[C@H]1COC(=O)CC=C[C@@H](C)COC(=O)[C@@H](OCc2ccccc2)C=C[C@@H]1C
- composite z-score [1]: -0.147 (inactive)
- composite z-score [2]: -0.106
- z-score [3]: 0.56
- z-score [4]: -0.383 (inactive)

SMILES: COC(=O)C1=C(C)N(Cc2ccccc2)[C@]23O[C@](C(=O)OC)(C(=O)N2[C@@H]1c1ccccc1)[C@H]1C(=O)N(c2ccccc2)C(=O)[C@H]13
- composite z-score [1]: 0.229 (inactive) and 0.555 (inactive)
- composite z-score [2]: -0.275 and -0.308
- z-score [3]: -0.391 and 1.02
- z-score [4]: -2.26 (inactive) and -1.88 (inactive)

SMILES: CC(C)=NOCc1ccc(-c2cn([C@@H]3COC[C@H]3O)nn2)cc1
- composite z-score [1]: 0.364 (inactive)
- composite z-score [2]: -0.149
- z-score [3]: 1.76
- z-score [4]: -0.221 (inactive)

SMILES: O=C(NN=C1C[C@@H](O)[C@@H](O)[C@@H]2[C@@H]3C(=O)N(Cc4ccc5c(c4)OCO5)C(=O)[C@@H]3CC[C@H]12)OCc1ccccc1
- composite z-score [1]: 0.974 (inactive)
- composite z-score [2]: 0.222
- z-score [3]: 0.228
- z-score [4]: 0.0311 (inactive)

SMILES: CON(C)C(=O)c1nnc2c3ccccc3n(S(=O)(=O)c3ccc(C)cc3)c2n1
- composite z-score [1]: 0.41 (inactive) and 0.536 (inactive)
- composite z-score [2]: 0.632 and 0.305
- z-score [3]: -0.248 and -0.675
- z-score [4]: -5.36 (inactive) and -5.11 (inactive)

SMILES: Cc1cc2c(nc1C)CCCN2CC(O)CN1CCCc2nc(-c3ccc(Br)cc3)ccc21 (stereo not drawn)
- composite z-score [1]: 1.5 (inactive) and 4.73 (inactive)
- composite z-score [2]: 0.719 and 0.327
- z-score [3]: -0.614 and 0.112
- z-score [4]: -7.89 (inactive) and -7.9 (inactive)

SMILES: C[C@@H]1CC[C@@H](C(=O)O)N[C@H]1c1ccc(-c2ccco2)cc1
- composite z-score [1]: 1.06 (inactive)
- composite z-score [2]: 0.827
- z-score [3]: -0.25
- z-score [4]: -1.59 (inactive)

SMILES: CCOC(=O)[C@H](Cc1ccccc1)NC(=O)CCC1CC(OC(=O)NCc2cccc3ccccc23)CC2(CCCC(COC(=O)NCCCN3CCCC3=O)O2)O1 (stereo partly drawn)
- composite z-score [1]: 0.684 (inactive)
- composite z-score [2]: 0.351
- z-score [3]: -1.63
- z-score [4]: -4.68 (inactive)

SMILES: CC(C)=CCCC(C)=CCON=C1C[C@@H](O)[C@@H](O)[C@@H]2[C@@H]3C(=O)N([C@@H](C)c4ccccc4)C(=O)[C@@H]3CC[C@H]12
- composite z-score [1]: 1.32 (inactive)
- composite z-score [2]: 0.105
- z-score [3]: -0.12
- z-score [4]: -0.414 (inactive)

SMILES: COC(=O)C1=C(C)N(Cc2ccccc2)C2=C3C(=O)N(C)C(=O)[C@@H]3[C@@](O)(C(=O)OC)C(=O)N2[C@@H]1c1ccccc1
- composite z-score [1]: 0.214 (inactive) and -0.566 (inactive)
- composite z-score [2]: 0.0447 and 0.0893
- z-score [3]: 0.557 and 0.251
- z-score [4]: -1.2 (inactive) and -0.234 (inactive)

SMILES: CCN1C(=O)[C@H]2[C@H]3[C@H](O)[C@H](O)CC(=NOC)[C@@H]3CC[C@H]2C1=O
- composite z-score [1]: -0.397 (inactive)
- composite z-score [2]: 0.774
- z-score [3]: 0.638
- z-score [4]: 1.98 (inactive)

SMILES: CC(C)CON=C1C[C@@H](O)[C@@H](O)[C@@H]2[C@@H]3C(=O)N(c4cccc(Oc5ccccc5)c4)C(=O)[C@@H]3CC[C@H]12
- composite z-score [1]: 0.0483 (inactive)
- composite z-score [2]: 0.741
- z-score [3]: -0.638
- z-score [4]: 0.875 (inactive)

SMILES: CO[C@H]1COC(=O)CC=C[C@H](C)[C@H](OC)COC(=O)[C@@H](C)COC(=O)CC=C[C@@H]1C
- composite z-score [1]: -0.205 (inactive) and 0.308 (inactive)
- composite z-score [2]: 0.602 and -0.337
- z-score [3]: 0.298 and 0.795
- z-score [4]: 0.397 (inactive) and 0.774 (inactive)

SMILES: Cc1ccc(S(=O)(=O)N[C@H]2COC(=O)[C@@H](Cc3ccccc3)NC(=O)[C@@H](C)COC(=O)CC=C[C@@H]2C)cc1
- composite z-score [1]: 0.124 (inactive) and 0.125 (inactive)
- composite z-score [2]: 0.174 and -0.0928
- z-score [3]: -0.446 and -1.34
- z-score [4]: 0.469 (inactive) and -3.02 (inactive)

SMILES: COc1ccc(O[C@H]2C=C[C@@H](c3ccccc3)O[C@@H]2COC(=O)CCC(C)=NO[C@H](C)c2cn([C@H](CO)Cc3ccccc3)nn2)cc1
- composite z-score [1]: 0.31 (inactive) and 0.164 (inactive)
- composite z-score [2]: 0.238 and 0.548
- z-score [3]: -1.46 and -1.1
- z-score [4]: -5.26 (inactive) and -4.59 (inactive)

SMILES: CO[C@@H]1COC(=O)CC=C[C@H](C)COC(=O)[C@H](C)NC(=O)CC=C[C@H]1C
- composite z-score [1]: -0.0437 (inactive)
- composite z-score [2]: 0.195
- z-score [3]: -0.233
- z-score [4]: -0.16 (inactive)

SMILES: C[C@@H]1CC[C@H]2C(=O)O[C@H](CN=[N+]=[N-])CN2[C@H]1c1ccc(Br)cc1
- composite z-score [1]: -0.036 (inactive) and -0.0365 (inactive)
- composite z-score [2]: 0.183 and 0.186
- z-score [3]: -2.02 and -0.068
- z-score [4]: -1.98 (inactive) and -3.31 (inactive)

SMILES: CO[C@H]1COC(=O)CC=C[C@@H](C)COC(=O)[C@H](CCSC)NC(=O)CC=C[C@@H]1C
- composite z-score [1]: 0.218 (inactive) and 0.322 (inactive)
- composite z-score [2]: 0.421 and 0.562
- z-score [3]: -1.51 and -0.356
- z-score [4]: -0.947 (inactive) and -0.902 (inactive)

SMILES: COC(=O)CC=C[C@@H](C)[C@@H](CO)NS(=O)(=O)c1ccc(C)cc1
- composite z-score [1]: -0.468 (inactive) and 0.212 (inactive)
- composite z-score [2]: 0.169 and 0.315
- z-score [3]: -0.106 and 0.0276
- z-score [4]: 0.0308 (inactive) and -1.12 (inactive)

SMILES: CCCNC(=O)OC[C@H]1O[C@H](CCON=C(C)CCN2CCc3nc(-c4ccccc4)c(-c4ccccc4)cc3C2)C=C[C@@H]1Oc1ccc(OC)cc1
- composite z-score [1]: -0.377 (inactive)
- composite z-score [2]: 0.201
- z-score [3]: -0.821
- z-score [4]: -2.84 (inactive)

SMILES: COC(=O)C1=C(C)N(Cc2ccccc2)C2=C3C(=O)CCC[C@@H]3[C@@](O)(C(=O)OC)C(=O)N2[C@@H]1c1ccccc1
- composite z-score [1]: 0.995 (inactive) and 0.0397 (inactive)
- composite z-score [2]: 0.135 and -0.554
- z-score [3]: 0.0894 and 0.169
- z-score [4]: -0.77 (inactive) and -1.47 (inactive)

SMILES: CO[C@@H]1COC(=O)[C@H](Cc2ccccc2)NC(=O)CC=C[C@@H](C)[C@H](OC)COC(=O)[C@@H](C)NC(=O)CC=C[C@H]1C
- composite z-score [1]: 0.219 (inactive) and 0.97 (inactive)
- composite z-score [2]: 0.499 and 0.535
- z-score [3]: -0.446 and 0.677
- z-score [4]: -0.525 (inactive) and -0.47 (inactive)

SMILES: COC(=O)C1=C(C)N(Cc2ccccc2)[C@]23O[C@](C(=O)OC)(C(=O)N2[C@@H]1c1ccccc1)[C@@H](C(=O)OC)[C@H]3C(=O)OC
- composite z-score [1]: 1.4 (inactive) and -0.409 (inactive)
- composite z-score [2]: -0.0215 and 0.118
- z-score [3]: -0.0831 and 0.255
- z-score [4]: -4.02 (inactive) and -0.38 (inactive)

SMILES: CO[C@H]1COC(=O)[C@H](C)NC(=O)CC=C[C@@H](C)[C@H](OC)COC(=O)CC=C[C@@H]1C
- composite z-score [1]: 0.195 (inactive)
- composite z-score [2]: 0.394
- z-score [3]: 0.459
- z-score [4]: -0.298 (inactive)

SMILES: CCCC[C@@H]1CN2[C@H](c3ccc(Br)cc3)[C@@H](C)CC[C@H]2C(=O)O1
- composite z-score [1]: 0.744 (inactive) and -0.433 (inactive)
- composite z-score [2]: -0.322 and -0.118
- z-score [3]: -0.0735 and 0.113
- z-score [4]: -1.48 (inactive) and -3.43 (inactive)

SMILES: C[C@@H]1CN2[C@@H](CC[C@@H](C)[C@@H]2c2ccc(Br)cc2)C(=O)O1
- composite z-score [1]: -0.0537 (inactive) and -1.1 (inactive)
- composite z-score [2]: -0.252 and 0.581
- z-score [3]: -0.218 and 0.559
- z-score [4]: 0.101 (inactive) and -0.0592 (inactive)
